Bioassay records from PubChem BioAssay.
G6PDH CS = L. mesenteroides G6PDH inhibitors, counter-screen for G6PDH-coupled screening assays, biochemical, Leuconostoc mesenteroides enzyme; glucose-6-phosphate dehydrogenase [Leuconostoc mesenteroides]; Purified L. mesenteroides G6PDH, diaphorase/resazurin coupled fluorescence, 45 min; inhibition, % at 5 µM; 0.12% of 200,000 active; in the data active = inhibition above about 50%
HDAC3 inhib = HDAC3 deacetylase inhibitors, primary screen, biochemical, fluorescence, cell-free homogeneous. Histone deacetylase 3 (Homo sapiens), O15379. recombinant HDAC3, fluorogenic peptide/trypsin coupled. inhibition, % at 8.3 µM. 0.15% of 320,000 active. AID 2718, 2010; in the data active = inhibition above about 26%, passing the limit was not always enough
PHOSPHO1 block = PubChem AID 1565 | Phosphoethanolamine/phosphocholine phosphatase (Homo sapiens), Q8TCT1 | recombinant PHOSPHO1, absorbance phosphatase assay | inhibition, % at 13.3 µM | 1.1% of 290,000 active; in the data active = inhibition above about 60%
UBC9 SUMO inh = inhibitors of in vitro SUMOylation cascade, primary screen, biochemical, HTRF, uHTS | HTRF SUMOylation assay, SAE1/SAE2 + UBC9 | SUMO-conjugating enzyme UBC9 (Homo sapiens), P63279 | 0.36% of 290,000 active | inhibition, % at 35 µM | AID 2006, 2009; in the data active = inhibition above about 50%, passing the limit was not always enough
p97 inhibitor = inhibitors of human p97 ATPase, primary screen, biochemical. recombinant p97 ATPase, Kinase-Glo ATP luminescence, 3 h. AID 1481, 2009. inhibition, % at 8 µM. 0.42% of 220,000 active. Transitional endoplasmic reticulum ATPase (Homo sapiens), P55072; in the data active = inhibition above about 15%;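 note: 0% = DMSO vehicle and 100% = wells lacking enzyme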
Target sequence (P55072 whole entry, looked up): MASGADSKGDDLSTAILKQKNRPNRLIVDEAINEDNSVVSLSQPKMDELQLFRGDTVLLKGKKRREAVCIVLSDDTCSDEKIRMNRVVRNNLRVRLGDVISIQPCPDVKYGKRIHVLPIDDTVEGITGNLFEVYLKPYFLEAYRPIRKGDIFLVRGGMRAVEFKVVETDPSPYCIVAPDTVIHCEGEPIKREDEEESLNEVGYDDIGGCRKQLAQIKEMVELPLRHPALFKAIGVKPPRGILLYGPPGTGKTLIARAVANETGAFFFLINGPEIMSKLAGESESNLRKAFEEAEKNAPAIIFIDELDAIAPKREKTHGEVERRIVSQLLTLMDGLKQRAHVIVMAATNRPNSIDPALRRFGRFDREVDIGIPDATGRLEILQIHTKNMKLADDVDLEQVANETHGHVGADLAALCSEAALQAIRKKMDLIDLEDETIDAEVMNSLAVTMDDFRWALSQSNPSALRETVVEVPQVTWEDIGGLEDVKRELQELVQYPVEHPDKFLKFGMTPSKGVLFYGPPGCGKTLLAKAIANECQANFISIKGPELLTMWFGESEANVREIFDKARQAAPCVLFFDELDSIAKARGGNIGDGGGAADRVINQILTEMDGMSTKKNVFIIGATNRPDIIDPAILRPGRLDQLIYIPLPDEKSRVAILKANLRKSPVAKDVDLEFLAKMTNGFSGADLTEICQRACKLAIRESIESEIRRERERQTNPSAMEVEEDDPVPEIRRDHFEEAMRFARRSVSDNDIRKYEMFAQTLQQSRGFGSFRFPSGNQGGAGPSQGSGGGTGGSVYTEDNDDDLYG
PfM18AAP inh-1 = PfM18AAP inhibitors, malaria aminopeptidase, primary screen, biochemical, QFRET, recombinant enzyme; M18 aspartyl aminopeptidase (Plasmodium falciparum 3D7); H-Glu-NHMec fluorogenic cleavage; inhibition, % at 7.35 µM; 1.2% of 290,000 active; AID 1822, 2009;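 active = inhibition above the campaign mean inhibition over all tested compounds plus 3 SD, cut at about 28% in these data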;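 note: 0% = plate median of test compound wells and 100% = 2 mM ZnCl2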
PfM18AAP inh-2 = PfM18AAP inhibitors, malaria aminopeptidase, confirmation, biochemical, QFRET, recombinant enzyme, triplicate; shares compounds with PfM18AAP inh-1; H-Glu-NHMec fluorogenic cleavage; inhibition, % at 7.35 µM; 28% of 2,400 active; AID 2170, 2009;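 active = mean inhibition over replicate wells above the hit cutoff set for the earlier primary screen, cut at about 29% in these data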;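 note: 0% = median of test compound wells and 100% = 2 mM ZnCl2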
CTSL1 confirm = cathepsin L1 inhibitors, retest, confirmation, counter-screen for PFM18AAP inhibitor project, biochemical, QFRET, triplicate; purified cathepsin L1, Z-Leu-Arg-MCA fluorescence; AID 2178, 2009; 2,400 tested, under 10 active; shares compounds with PfM18AAP inh-1; inhibition, % at 5.96 µM;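 active = average inhibition across replicates above the hit cutoff set in the earlier primary screen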;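 note: 0% = median of test compound wells and 100% = Z-Phe-Ala-diazomethylketone 1 µM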
An asterisk follows results filed as active; nt = no result shown. Rows were chosen to be rich in hits. Some 2.5% of all compounds tested hit in one or more screens of this group.

SMILES | G6PDH CS | HDAC3 inhib | PHOSPHO1 block | UBC9 SUMO inh | p97 inhibitor | PfM18AAP inh-1 | PfM18AAP inh-2 | CTSL1 confirm
COc1cc(CN2CCN(Cc3ccc(C(F)(F)F)cc3)CC2)cc(OC)c1OC | nt | 0.7 | -2.4 | 12.0 | nt | 0.5 | nt | nt
COc1ccc(/C=N/Nc2nnc(C)n2N)cc1OC(C)=O | nt | 8.6 | 1.2 | 6.0 | nt | 33.9* | -39.2 | 1.2
CCOc1ccc(Br)cc1S(=O)(=O)Nc1cccc(S(=O)(=O)Nc2ccccc2C(=O)O)c1 | nt | 4.4 | nt | nt | nt | nt | nt | nt
Cc1cc(C)cc(NCc2cc3c(cc2[N+](=O)[O-])OCO3)c1 | 7.5 | 1.8 | 19.1 | 7.6 | -1.3 | 14.3 | nt | nt
COc1ccccc1NC(=O)Nn1cnnc1 | -0.4 | -9.1 | -19.8 | -3.8 | 4.5 | 65.0* | 51.3* | 0.1
COc1cc(C2C(C#N)=C(N)OC3=C2C(=O)CCC3)c([N+](=O)[O-])cc1OC (centres undefined) | 23.2 | -0.6 | 3.8 | 16.3 | 8.3 | 39.7* | -19.9 | 2.5
COc1ccc(C(=O)NNC2=CC(=O)CC(C)(C)C2)cc1OC | 12.2 | 2.1 | 3.4 | -1.7 | 4.4 | 40.0* | 4.2 | -4.1
CCOC(=O)c1c(NS(=O)(=O)c2cccc(OC)c2)sc2c1CCC2 | 13.8 | 3.7 | 29.0 | -4.2 | 0.6 | 33.2* | -83.8 | 0.5
N#Cc1ccc(C(=O)Nn2cnnc2)cc1 | nt | 0.3 | 28.4 | 15.3 | nt | 45.0* | 27.0 | -3.1
O=C(OCn1cncn1)c1ccc(Cl)cc1Cl | 19.3 | 0.8 | -42.5 | 14.6 | 3.7 | 53.2* | 29.0* | 6.4
Cc1ccc(NC(=O)N2CCN(C(=O)C3CCCO3)CC2)cc1 (centres undefined) | nt | 1.3 | 22.2 | 2.1 | nt | -7.4 | nt | nt
NS(=O)(=O)c1ccc(NC(=S)NC2CC2)cc1 | 4.5 | 3.5 | -28.9 | -14.6 | 3.0 | 32.3* | -1.8 | -1.5
COc1ccc(N/C=C2\C(=O)CCc3c2oc2cc(Cl)c(O)c(Cl)c32)cc1 | nt | 0.3 | 21.0 | 37.6 | 4.6 | 23.4 | 9.6 | -1.9
C[C@@]12C(=O)N(CC3CCCO3)CC(=O)N1[C@H]1c3cc(Cl)ccc3OC[C@@H]1[C@@H]2c1ccccc1 (some centres undefined) | nt | -2.6 | nt | nt | nt | nt | nt | nt
O=[N+]([O-])c1cccc(NC(=S)N2CCN(c3ccccn3)CC2)c1 | nt | 2.0 | 32.2 | 0.2 | nt | -1.4 | nt | nt
Cn1c(N)c(C(=O)COC(=O)Cc2ccc(Cl)c(Cl)c2)c(=O)n(C)c1=O | nt | -0.1 | nt | nt | nt | nt | nt | nt
Clc1ccccc1-c1csc(Nc2cccnc2)n1 | nt | -1.7 | 12.2 | 4.4 | 11.8 | 38.6* | -45.8 | 1.5
O=C(O)c1ccc(CNC(=O)C23CC4CC(CC(C4)C2)C3)cc1 | nt | -2.3 | 11.0 | 7.0 | nt | -8.1 | nt | nt
CCOC(=O)c1cc(-c2ccc(F)cc2)n(CC(=O)NCc2cccnc2)c1C | -2.5 | 3.9 | 6.5 | -8.7 | -3.7 | -11.9 | nt | nt
CN(C(=O)c1cccc(S(=O)(=O)N2CCOCC2)c1)c1c(N)n(Cc2ccccc2)c(=O)[nH]c1=O | nt | -0.3 | nt | nt | nt | nt | nt | nt
COC(=O)C(C)Sc1n[nH]c(=S)s1 (centres undefined) | 6.4 | 31.2* | 102.3* | 8.5 | 6.3 | 36.8* | -23.8 | -1.1
CCc1cc(CNC(=O)c2ccc(OC)c(OC3CCN(C(C)C)CC3)c2)on1 | nt | -0.4 | 46.5 | 9.7 | nt | 4.1 | nt | nt
CCC1CN(C(=O)N2CCC(C(=O)NCc3ccco3)CC2)c2cc(C)ccc2O1 (centres undefined) | nt | -4.4 | 16.9 | 10.7 | nt | -2.6 | nt | nt
O=C1NC(=S)SC1=C1CCCC1 | -4.9 | 4.7 | 71.3* | -2.5 | -4.0 | 35.7* | -31.9 | 3.2
COCCCn1c(=O)c2ccccc2n2c(=S)[nH]nc12 | nt | -1.0 | -72.9 | -2.7 | nt | 34.6* | 25.1 | 2.0
SMILES | G6PDH CS | HDAC3 inhib | PHOSPHO1 block | UBC9 SUMO inh | p97 inhibitor | PfM18AAP inh-1 | PfM18AAP inh-2 | CTSL1 confirm
Cc1cc(C(=O)N/N=C/c2ccc(O)c(O)c2O)c(C)n1-c1ccccc1 | -2.8 | nt | 32.0 | 33.9 | 10.6 | 48.6* | 17.8 | -3.1
CCN1CCN(C(=O)c2ccc(COc3cccc(Cl)c3)o2)CC1 | nt | -3.2 | -23.8 | 23.1 | nt | -3.0 | nt | nt
O=C(NNC(=S)Nc1ccccc1)Nc1ccccc1 | -0.3 | -1.8 | 20.6 | 14.3 | 3.2 | 53.1* | 17.8 | -5.7
CCC(NC(=O)OCc1ccccc1)C(=O)Oc1ccc2ccc(=O)oc2c1 (centres undefined) | nt | -203.5 | 29.2 | 18.9 | nt | 4.6 | nt | nt
O=C(CSc1nc2ccccc2s1)NNC(=O)Nc1ccc(Cl)c(Cl)c1 | -49.8 | 15.8 | 41.6 | -14.7 | 2.0 | 52.2* | -22.4 | 2.8
COc1ccc(C(=O)Nc2ccc(NC(=O)C3CC3)nc2)cc1 | nt | -0.2 | 11.0 | -4.6 | nt | 1.9 | nt | nt
Cc1nnc(N/N=C/c2ccc(-c3ccc(Br)cc3)o2)n1N | 9.2 | 9.9 | -55.3 | 15.0 | 8.9 | 50.8* | 3.2 | 2.5
O=C(NCc1ccco1)c1cnc2ccccn2c1=O | -5.2 | -6.3 | 8.2 | 5.1 | -2.3 | 7.8 | nt | nt
Cc1ccc(S(=O)(=O)CCSc2n[nH]c(=O)n2-c2ccccc2)cc1 | nt | 3.0 | 45.0 | -2.9 | 4.7 | 5.2 | nt | nt
Cc1ccc(C)c(NC(=S)N2CCC(NC(=O)c3ccccc3)CC2)c1 | nt | 0.4 | -54.4 | -2.1 | nt | -1.4 | nt | nt
COc1ccc(NC(=O)NNC(=O)c2ccc3ccccc3c2O)c(OC)c1 | nt | -21.2 | 43.1 | 1.3 | nt | 35.6* | 5.3 | 1.1
CC(/C=N/n1c(-c2ccco2)n[nH]c1=S)=C\c1ccco1 | -12.6 | 8.0 | 16.5 | 64.4* | -4.4 | 31.9* | -26.6 | 2.0
Cc1occc1C(=O)NNC1=CC(=O)CC(C)(C)C1 | 1.8 | -1.1 | -8.6 | 6.1 | 1.7 | 54.6* | 30.2* | 4.1
Oc1cc2c(cc1CN1CCc3ccccc3C1)OCO2 | nt | 4.6 | 13.0 | -1.8 | nt | 37.3* | 11.9 | -5.7
O=C(O)C(CO)(c1ccccc1)c1ccccc1 | nt | -4.8 | -35.5 | 0.3 | nt | -0.5 | nt | nt
O=C1c2ccccc2C(=O)N1CSc1ncccn1 | 1.8 | 4.7 | -8.0 | -7.7 | -4.5 | 45.7* | -57.8 | 2.0
Cc1cc2nc3c(=O)[nH]c(=O)[nH]c3nc2c([N+](=O)[O-])c1N | 29.7 | nt | 6.5 | 75.6* | 14.1 | 32.0* | 1.0 | -0.5
O=C(CCS(=O)(=O)c1ccc(F)cc1)Nc1nc(-c2ccncc2)cs1 | nt | -0.6 | -82.9 | 2.7 | nt | 52.4* | 18.5 | 0.9
CCOc1ccc(C(=O)Nc2ccc(NC(=O)c3ccccc3)cc2)cc1Br | nt | -0.2 | -7.8 | 14.2 | nt | 4.9 | nt | nt
Cc1c(NC(=O)c2cnc(Cl)c(Cl)c2)c(=O)n(-c2ccccc2)n1C | nt | -0.9 | 22.5 | 1.2 | nt | -7.4 | nt | nt
